Screening data deposited in PubChem by National Center for Advancing Translational Sciences (NCATS).
Shiga toxin inh – A qHTS for Small Molecule Inhibitors of Shiga Toxin | inhibition, % at 38.7 µM | 290,000 compounds, 9.2% hits | Vero cells, Shiga toxin protein synthesis inhibition reporter; in the data active = inhibition mostly above about 28%, no sharp cut-off; inactive = mostly below about 43%; note: 0% is about no effect
Pf growth 96h – Primary qHTS for delayed death inhibitors of the malarial parasite plastid, 96 hour incubation; P. falciparum luciferase reporter growth, 96 h; Potency, µM (titrated, usually from 28.7 µM), inactives show at the top dose activity change, negative = inhibition, most hits filed as inhibitors; 320,000 compounds, 6.9% hits; note: potency is the fitted concentration of half-maximal effect; % is set by controls: 0 for no effect and ±100 for the full control effect
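Cell-based qHTS: luciferase-tagged P. falciparum in erythrocytes (2% hematocrit, 0.05% parasitemia final) incubated with compounds for 96 hours, 37 C, 5% CO2; luciferase detection reagent then added and luminescence measured.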
CHX counter – Cycloheximide Counterscreen for Small Molecule Inhibitors of Shiga Toxin | 300,000 compounds, 12% hits | max response, % | cell reporter, cycloheximide protein synthesis inhibition counterscreen; in the data active = max response mostly above about 13%, no sharp cut-off; inactive = mostly below about 14%; note: read at 38.3 µM for the half of the compounds with a filed dose; 0% is about no effect
Pf growth 48h – Primary qHTS for delayed death inhibitors of the malarial parasite plastid, 48 hour incubation; P. falciparum luciferase growth in erythrocytes, 48 h; Potency, µM (doses to about 28.7 µM), for the others: top-dose activity change, negative = inhibition, actives largely listed as inhibitors; 310,000 compounds, 5.9% hits; AID 504832, 2011; note: potency is the fitted concentration of half-maximal effect; % is set by controls: 0 for no effect and ±100 for the full control effect
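Erythrocytes infected with P. falciparum carrying an integrated firefly luciferase reporter (2% hematocrit, 0.1% parasitemia final) were exposed to compounds in RPMI 1640 with 0.5% Albumax at 37 C, 5% CO2. Growth inhibition was scored as reduced luminescence.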
* hit, by the source's call; i = inactive; ? = inconclusive; / = not tested or not shown; [ ] = dose if it differs, or a comment. An excerpt weighted towards active compounds, which were near 21% of everything screened. Unless noted, calls come from the whole dose curve; as a rule, active = well fitted inhibition curve with a large enough effect; inconclusive = small, poorly fitted or top-dose-only effect, or another doubt; inactive = no such curve, though single readings can be large or run the other way.

SMILES | Shiga toxin inh | Pf growth 96h | CHX counter | Pf growth 48h
CCCCN1CN(S(=O)(=O)c2cccs2)c2nc3ccccc3nc21 | 12.3 | 0.0% | 8.2 | 43.3%
CC(C)Cn1nc(C(=O)Nc2cccc(S(=O)(=O)N3CCCC3)c2)c2ccccc2c1=O | / | 9.28µM* | / | 11.7µM*
Cc1ccc2sc(N(CCCN(C)C)C(=O)CN3C(=O)c4ccccc4C3=O)nc2c1C | -8.8 | 26.7% | -3.6 | -21.1%
Cn1/c(=N/NC(=O)c2ccccc2F)sc2ccccc21 | 78.6* | 170.7% | 35.3* | 115.9%
CCOc1ccccc1NC(=O)C1CCCN(S(=O)(=O)c2ccc3c(c2)C(C)(C)C(=O)N3C)C1 (stereo not drawn) | -1.9 | 0.4% | 1.5 | ?
CCCNc1c(NS(=O)(=O)c2ccc3c(c2)CCCC3)c(=O)oc2ccccc12 | -8.4 | ? | -1.6 | 8.9%
CN1CCN(/N=C/c2ccc(OCc3ccccc3)cc2)CC1 | 106.8* | 37.2% | 64.9* | 49.9%
CC(=O)Nc1cccc(C(=O)OCc2ccc([N+](=O)[O-])cc2)c1 | -4.6 | -13.2% | -3.5 | 1.9%
Nc1c(C(=O)Nc2ccccc2F)sc2nc(-c3cccnc3)ccc12 | 26.7 | 30.6% | 3.5 | 95.6%
O=C(NCCc1c[nH]c2ccccc12)c1cc([N+](=O)[O-])cc([N+](=O)[O-])c1 | -2.7 | 12.9% | 1.5 | 1.3%
COC(=O)c1cc(-c2cccc(OC)c2)n[nH]1 | 49.0* | 71.7% | 23.8* | 79.6%
OCCC1CN(Cc2cccn2-c2ccccn2)CCN1C1CCCCC1 (stereo not drawn) | 12.8 | ? | -2.8 | 18.4%
C#Cc1ccc(CN2CCC(Oc3ccc(C(=O)NCc4ccccn4)cc3)CC2)cc1 | -10.0 | 26.8% | -2.5 | ?
CCc1c(C)c2ccc(OCC(N)=O)cc2oc1=O | 44.8 | -23.5% | 19.9* | 24.2%
CC1(C)C(=O)Nc2ccccc2N1C(=O)COc1cc(Cl)ccc1Cl | / | ? | / | 11.7µM*
C(=N\n1cnnc1)/c1ccc(OCc2ccccc2)cc1 | 62.2 | 30.8% | 24.2* | ?
OCCNCc1cccc(OCc2ccc(Cl)cc2)c1 | 25.5 | 8.4% | 7.2 | ?
COc1ccc(-c2nc(N=Nc3ccc(O)cc3)n[nH]2)cc1 | -8.1 | ? | 34.7* | 24.5%
Cc1c(N=C2SCC(=O)N2/N=C\c2ccc(Br)cc2)c(=O)n(-c2ccccc2)n1C | 4.7 | ? | 1.1 | 9.1%
CC(C)C[C@H](NC(=O)[C@H](CC(C)C)NC(=O)[C@H](Cc1ccc(O)cc1)NC(=O)CNC(=O)[C@H](C)NC(=O)[C@H](CO)NC(=O)[C@H](CC(N)=O)NC(=O)[C@H](CC(C)C)NC(=O)[C@@H](NC(=O)[C@H](Cc1c[nH]c2ccccc12)NC(=O)CN)[C@@H](C)O)C(=O)NCC(=O)N1CCC[C@H]1C(=O)N1CCC[C@H]1C(=O)N1CCC[C@H]1C(=O)NCC(=O)N[C@@H](Cc1ccccc1)C(=O)N[C@@H](CO)C(=O)N1CCC[C@H]1C(=O)N[C@@H](Cc1ccccc1)C(=O)N[C@@H](CCCNC(=N)N)C(N)=O | -6.1 | / | -3.4 | /
CC(NCC(=O)Nc1ccccc1C(=O)NC1CC1)c1cccc(Cl)c1 (stereo not drawn) | / | 0.0% | / | ?
CC(C)C(=O)Nc1ccc(NC(=O)c2ccc3c(c2)OCO3)cc1 | -1.9 | 39.4% | -3.3 | 31.4%
CCOc1ccc(OCCNCc2ccc(OC(C)C(=O)N(C)C)c(OCC)c2)cc1 (stereo not drawn) | -4.9 | -8.9% | -2.4 | /
Cc1ccccc1OCC(O)CN(Cc1ccccc1O)C1CCCCC1 (stereo not drawn) | -2.9 | 0.185µM* | -3.9 | 0.233µM*
Cc1cc2cc(CN(CCCN3CCOCC3)C(=O)NC3CCCCC3)c(=O)[nH]c2cc1C | -3.8 | 240.2% | -1.6 | 4.65µM*
SMILES | Shiga toxin inh | Pf growth 96h | CHX counter | Pf growth 48h
COc1cccc(N2CCN(CC(=O)NC(=O)NC3CCCCC3)CC2)c1 | / | 38.2% | / | -0.4%
Cc1cc(C(=O)COC(=O)c2ccc(O)cc2)c(C)n1-c1ccccc1F | 107.3* | i | 41.6* | 295.0%
O=C(N=C1N=C2C=CC=CN2Cc2ccccc21)c1ccc(S(=O)(=O)N2CCCC2)cc1 | 96.9* | -10.2% | 55.4* | 19.5%
CN1CCc2c(c3ccccc3n2Cc2ccccc2)C1 | -3.8 | ? | -2.4 | -7.0%[12.8 µM]
O=C(Nc1ccccc1C(=O)NC1CCCCC1)c1ccccc1 | -15.6 | 6.57µM* | 2.0 | ?
CCOc1ccc(C(=O)NCC(=O)OCCN2C(=O)c3ccccc3C2=O)cc1OCC | / | -23.2% | / | -6.3%
COc1ccc(OCCCC(=O)NC(C)c2ccccc2)cc1 (stereo not drawn) | -11.4 | 9.28µM* | 6.0 | /
COc1ccc(/C=C/c2cccc[n+]2C)c(O)c1 | -8.6 | 186.9% | 5.3 | ?
CC1(C)CC(=O)C(N=Nc2ccc(OC(F)F)cc2)=C(O)C1 | 78.7* | 26.2% | 56.9* | 22.6%
CC(C)=CCN1CCN(Cc2cnc(C)s2)CC1CCO (stereo not drawn) | 69.7* | ? | 43.1* | 20.1%
C/C(=N\Nc1nc2ccccc2[nH]1)c1ccc(C)o1 | 29.9* | -11.8% | 37.8* | ?
CC(=O)OCC(NC(=O)C(C)NC(=O)OC(C)(C)C)C1OC(n2cc(F)c(=O)[nH]c2=O)C(OC(C)=O)C1OC(C)=O (stereo not drawn) | -5.8 | / | -4.1 | /
COc1ccc(NC(=O)N2CCOCC2)cc1 | / | ? | -1.2 | 8.3%
CCCOc1ccc2c(C)c(CC(=O)OC)c(=O)oc2c1 | 52.2* | / | 31.4* | 22.1%
Cc1c(N(C)S(=O)(=O)c2cccc(C(=O)NC(C)C)c2)c(=O)n(-c2ccccc2)n1C | -11.0 | 11.7µM* | -0.9 | -69.5%
CCOC(=O)c1oc2ccc(S(=O)(=O)N3CCOCC3)cc2c1C | -24.6 | 1.85µM* | 7.8 | -2.7%
C=CCn1c(SCc2c(C)noc2C)nc2sc(C)c(C)c2c1=O | -17.7 | 9.28µM* | -2.8 | /
CCOc1ccc(NC2OCC(O)C(O)C2O)c([N+](=O)[O-])c1 (stereo not drawn) | 20.5 | -20.0% | -4.7 | 2.3%
CCCCC(NC(=O)c1ccc(C#N)cc1)C(=O)NCCC (stereo not drawn) | / | 37.7% | / | 20.7%
O=C(CSc1ccc(-c2ccc(F)cc2)nn1)NC1CCCCC1 | 2.7 | 33.9% | -1.4 | 1.6%
Clc1cccc(N2CCN(Cc3nc(-c4ccccc4)no3)CC2)c1 | 2.0 | 5.86µM* | 7.7 | 1.8%
Cc1nc(SCC(=O)Nc2ccc3c(c2)OCO3)c(C#N)c2c1CCCC2 | 48.7 | / | -0.9 | 40.8%
CC1Sc2ccc(S(=O)(=O)N3CCC(C(=O)NCc4ccccc4)CC3)cc2NC1=O (stereo not drawn) | -7.0 | 1.04µM* | 1.1 | ?
CSCCC(NC(=O)c1ccccc1Br)C(=O)NNC(=O)c1ccncc1 (stereo not drawn) | / | -1.1% | / | 7.9%
Cc1ccccc1-n1c(SCc2cccc(F)c2)nc2[nH]ncc2c1=O | -6.0 | ? | -1.5 | ?
SMILES | Shiga toxin inh | Pf growth 96h | CHX counter | Pf growth 48h
CC(C)CC1(C(=O)NCCc2c[nH]c3ccccc23)C=CCN1C(=O)c1ccccc1 (stereo not drawn) | 10.9 | 10.4µM* | 10.2 | ?
C=C(C)CSc1nc2nc(C)c(Br)cc2[nH]1 | 80.9* | / | 29.8* | 33.4%
Cn1c2cc(B(O)O)sc2c2cnn(Cc3c(F)cccc3Cl)c(=O)c21 | / | 10.4µM* | / | 13.1µM*
Cc1nc(/N=C(\N)Nc2ccccc2)nc2ccccc12 | 43.4 | -15.4% | 15.9* | 58.9%
O=C1NC(c2ccccc2)=C(c2nc3ccccc3s2)C(c2ccccc2)N1 (stereo not drawn) | 5.1 | 8.28µM* | -1.7 | ?
COc1cc(C(=O)NC(=S)Nc2ccc3c(c2)OCO3)cc(OC)c1OC | 16.4 | 5.2% | 9.5 | -8.2%
O=C(Nc1ccc(Oc2ccccc2)cc1)c1cnc2n(c1=O)CCS2 | -3.2 | 13.1µM* | 10.9 | /
COCc1cc(C)nc(N2CCCCC2)c1C#N | 26.6 | -3.9% | 2.9 | -2.8%
CC(C)NC(=O)c1noc2cc([N+](=O)[O-])ccc12 | 103.8* | 43.3% | 12.4* | 43.4%
Cc1c(C(=O)Nc2nc3ccccc3[nH]2)cccc1[N+](=O)[O-] | 28.4 | 42.5% | 15.1* | 78.2%
